# Data taken from PubChem BioAssay.
# “And” between values parts separate entries of the source, which are not always exact repeats. Identical values can stand only once. The source made the active and inactive calls. Unless noted, no stated cut-off is given here; in the data, active means parasite load remaining mostly below about 12% (no sharp cut-off); inactive means mostly above about 10%.
# Assays:
# [1] = BT084 cell growth, single and combined drugs, ICGC_MB145, cisplatin and BGB IC40 combos (AID 1671461); conditions: BT084 medulloblastoma cells, drug combinations, stronger effect = higher value;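 further: cells exposed to drugs for 96 hours; 0% = vehicle DMSO and 100% = high DMSO full killing control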
# [2] = RCMB18 cell growth, single agent and combined, cisplatin and BGB IC40 combos (AID 1671462; in the data active means inhibition above about 80%;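 further: cells exposed to compound for four days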); conditions: RCMB18 medulloblastoma cells, stronger effect = higher value
# [3] = CRL1545 cell growth, single agent and combined, cisplatin and BGB IC20 combos (AID 1671464; in the data active means inhibition above about 80%;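 further: cells exposed to compound for 96 hours before readout; 0% = vehicle DMSO and 100% = high DMSO killing control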); conditions: CRL1545 osteosarcoma cells, stronger effect = higher value
# [4] = P. berghei load reduction in hepatocytes – cell-based, HepG2, luciferase luminescence, HepG2 viability, primary screen (AID 624349);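 further: 100% = mean of DMSO negative control wells on the same plate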; conditions: P. berghei liver stage in HepG2, luciferase luminescence, concentration not given here; parasite load remaining: stronger effect = lower value; viability: measured here: HepG2 viability without parasites
# [5] = viability loss with induced miR-34 in A549 – imaging, A549 dox-inducible miR-34, nuclei and caspase counts, primary screen (AID 1347080;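 active means compounds whose cell count with miR-34 switched on is under 0.7 times the count with it off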); conditions: A549 miR-34 inducible, Hoechst nuclei count, 48 h
# [6] = MELAS cybrid and Rieske KO viability enhancers – cell-based, MELAS cybrids, Rieske KO mouse fibroblasts, CellTiter-Glo, primary screen (AID 1508586;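 active means mean z-score across replicates of 1.96 or higher in either the MELAS or the Rieske mutant cell line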;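 further: z relative to plate mean and SD of compound and empty wells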); conditions: low glucose
# [7] = compounds altering viability of human ES cells (AID 493140; call rule not given here;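 further: cells exposed to compounds for four days before counting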); conditions: human embryonic stem cell survival screen; stronger effect = higher value
# [8] = stronger effect = lower value, cell number ratio, induced over uninduced
# [9] = measured here: relative caspase fold change +Dox/-Dox
# [10] = measured here: total cells with miR-34 induction, stronger effect = lower value
# [11] = measured here: total cells without miR-34 induction
# [12] = MELAS cybrid survival, CellTiter-Glo 48 h, stronger effect = higher value
# [13] = Rieske KO mouse fibroblast survival, CellTiter-Glo 72 h
smiles,measurement,setting,value
COc1ccc(CC(N)C(=O)NC2C(CO)OC(n3cnc4c(N(C)C)ncnc43)C2O)cc1 (stereo unspecified),inhibition,"[1]; cisplatin combination, at 0.5 µM",43% and 48.9%
same,inhibition,"[1]; cisplatin combination, at 5 µM",88.5% and 94%
same,inhibition,"[1]; measured here: BGB IC40 combination 0.05 uM, at 0.05 µM",-4.12% and 46.7%
same,inhibition,"[1]; single agent, at 5 µM",105% and 104%
same,inhibition,[2]; at 0.5 µM,33.4% (inactive) and 51.8% (inactive)
same,inhibition,"[2]; cisplatin combo, at 5 µM",76% and 95.5%
same,inhibition,"[2]; measured here: BGB IC40 combination, at 0.05 µM",-32% and 8.46%
same,inhibition,"[2]; measured here: combination with cisplatin, at 0.5 µM",49.2% and 73.8%
same,inhibition,"[2]; single agent, at 5 µM",95.9% and 95.4%
same,inhibition,[3]; at 0.5 µM,86.2% (active) and 95.7% (active)
same,inhibition,"[3]; measured here: with BGB IC20 combination, at 0.5 µM",92.5% and 96.5%
same,inhibition,"[3]; measured here: with cisplatin IC20 combination, at 0.5 µM",82.6% and 95.3%
same,inhibition,"[3]; single agent, at 0.05 µM",-45.7% and -4%
same,inhibition,"[3]; single agent, at 5 µM",100% and 99.7%
Cc1c(Cl)cccc1Nc1ncccc1C(=O)O,parasite load remaining,[4],71.2% (inactive)
same,viability,[4],70.4%
same,fold change,[5]; [8],0.943 (inactive)
same,fold change,[5]; [9],0.763
same,cell count,[5]; [10],9020
same,cell count,[5]; [11],9560
same,z-score,[6]; [12],0.72 (inactive)
same,z-score,[6]; [13],0.0323
NC[C@@H]1O[C@H](O[C@H]2[C@@H](O)[C@H](O[C@@H]3[C@@H](O)[C@H](N)C[C@H](N)[C@H]3OC3O[C@H](CO)[C@@H](O)[C@H](O)[C@H]3N)O[C@@H]2CO)[C@H](N)[C@@H](O)[C@@H]1O (stereo partly specified),parasite load remaining,[4],69.5% (inactive)
same,viability,[4],103%
same,fold change,[5]; [8],0.833 (inactive)
same,fold change,[5]; [9],1.19
same,cell count,[5]; [10],8720
same,cell count,[5]; [11],10500
same,z-score,[6]; [12],0.673 (inactive)
same,z-score,[6]; [13],-0.125
CC(=O)N[C@@H](CC(=O)N[C@H](CCC(=O)O)C(=O)O)C(=O)O,parasite load remaining,[4],91.6% (inactive)
same,viability,[4],69.1%
same,fold change,[5]; [8],0.929 (inactive)
same,fold change,[5]; [9],1.02
same,cell count,[5]; [10],9500
same,cell count,[5]; [11],10200
same,z-score,[6]; [12],0.603 (inactive)
same,z-score,[6]; [13],0.146
OC(CCN1CCCCC1)(c1ccccc1)C1C[C@@H]2C=C[C@H]1C2 (stereo partly specified),parasite load remaining,[4],24.7% (inactive)
same,viability,[4],105%
same,fold change,[5]; [8],0.888 (inactive)
same,fold change,[5]; [9],1.45
same,cell count,[5]; [10],8210
same,cell count,[5]; [11],9240
same,z-score,[6]; [12],-0.0819 (inactive)
same,z-score,[6]; [13],-0.0447
CCOC1O[C@H]([C@@H](COCc2ccccc2)OCc2ccccc2)[C@H](OCc2ccccc2)[C@H]1O (stereo partly specified),parasite load remaining,[4],66.9% (inactive)
same,viability,[4],70.5%
same,fold change,[5]; [8],0.904 (inactive)
same,fold change,[5]; [9],0.887
same,cell count,[5]; [10],8110
same,cell count,[5]; [11],8970
same,z-score,[6]; [12],-0.366 (inactive)
same,z-score,[6]; [13],0.506
CO[C@@H]1[C@@H](O[C@@H]2O[C@H](C)[C@@H](O[C@H]3C[C@@](C)(OC(=O)CC(C)C)[C@@H](O)[C@H](C)O3)[C@H](N(C)C)[C@H]2O)[C@@H](CC=O)C[C@@H](C)[C@@H](O)/C=C/C=C/C[C@@H](C)OC(=O)C[C@H]1OC(C)=O,parasite load remaining,[4],40.7% (inactive)
same,viability,[4],45.1%
same,fold change,[5]; [8],0.924 (inactive)
same,fold change,[5]; [9],0.331
same,cell count,[5]; [10],7880
same,cell count,[5]; [11],8530
same,z-score,[6]; [12],-0.757 (inactive)
same,z-score,[6]; [13],-0.227
CC(=O)Nc1c(I)c(C(=O)N[C@H]2C(O)O[C@H](CO)[C@@H](O)[C@@H]2O)c(I)c(N(C)C(C)=O)c1I (stereo partly specified),parasite load remaining,[4],113% (inactive)
same,viability,[4],109%
same,fold change,[5]; [8],0.901 (inactive)
same,fold change,[5]; [9],1.22
same,cell count,[5]; [10],9390
same,cell count,[5]; [11],10400
same,z-score,[6]; [12],0.559 (inactive)
same,z-score,[6]; [13],0.37
CC(=O)O[C@H]1C[C@@]2(C)[C@@H](C[C@@H](O)[C@H]3[C@@]4(C)CC[C@@H](O)[C@@H](C)C4CC[C@@]32C)/C1=C(\CCC=C(C)C)C(=O)O (stereo partly specified),parasite load remaining,[4],147% (inactive)
same,viability,[4],140%
same,fold change,[5]; [8],0.911 (inactive)
same,fold change,[5]; [9],1.1
same,cell count,[5]; [10],8570
same,cell count,[5]; [11],9410
same,z-score,[6]; [12],-3.27 (inactive)
same,z-score,[6]; [13],-2.48
CC(=O)N(CC(C)C(=O)O)c1c(I)cc(I)c(N)c1I (stereo unspecified),survival,[7],3.33 (inactive)
same,parasite load remaining,[4],76.2% (inactive)
same,viability,[4],95.9%
same,fold change,[5]; [8],0.901 (inactive)
same,fold change,[5]; [9],1.42
same,cell count,[5]; [10],9460
same,cell count,[5]; [11],10500
same,z-score,[6]; [12],0.846 (inactive)
same,z-score,[6]; [13],0.109
CC(C)(C)NCC(O)COc1ccccc1C1CCCC1 (stereo unspecified),survival,[7],4.5 (inactive)
same,parasite load remaining,[4],64.8% (inactive)
same,viability,[4],78.7%
same,fold change,[5]; [8],0.898 (inactive)
same,fold change,[5]; [9],0.683
same,cell count,[5]; [10],7970
same,cell count,[5]; [11],8880
same,z-score,[6]; [12],-0.603 (inactive)
same,z-score,[6]; [13],-0.983
